Compounds with a hit are over-represented: about 6.7% of the library has one in this group of screens.
Pf Dd2 growth – P. falciparum Dd2 growth inhibition. SYBR Green, 72 h; active compounds read low. AID 1159554. activity change, % at 10 µM. hit rate 2.3% among 94,000; in the data active = activity change below about -80%; inconclusive = no clear call, values can overlap the other calls
C diff HTS – blocks growth of Clostridium difficile | Clostridium difficile clinical isolate growth, OD600, 24 h; active compounds read low | growth activity, negative = inhibition, % at 16 µg/mL (by protocol) | hit rate 0.25% among 86,000 | AID 1259249;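 active = mean growth activity at or below -80% and every replicate also at or below -80%; inconclusive = mean at or below -80% but some replicate above -80%; inactive = mean growth activity above -80%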
T cruzi growth-1 – T. cruzi proliferation inhibition. T. cruzi beta-gal in NIH3T3, GalScreen luminescence, 90 h. inhibition, % at 8.34 µM. hit rate 5.9% among 77,000. AID 624255;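 active = mean inhibition above about 93%, with at least 55% of replicates each passing it, limit read from the data, passing the limit was not always enough; inconclusive = only one of those two conditions holds; inactive = neither condition holds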
T cruzi growth-2 – inhibitors of T. cruzi proliferation | shares compounds with T cruzi growth-1 | T. cruzi beta-gal in NIH3T3, GalScreen luminescence, 90 h | inhibition, % at 8.35 µM | hit rate 72% among 5,600 | AID 651739;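 active = mean replicate inhibition above about 95% and at least 55% of replicates individually reaching it, limit read from the data; inconclusive = only one of the two criteria is met; inactive = neither criterion is met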
T cruzi growth-3 – inhibitors of T. cruzi proliferation. shares compounds with T cruzi growth-1. T. cruzi beta-gal in NIH3T3, GalScreen luminescence, 90 h. inhibition, % at 2.09 µM. hit rate 21% among 5,600;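 active = mean inhibition above about 95%, with at least 55% of replicates also reaching it, limit read from the data; inconclusive = meets just one of the two conditions; inactive = meets neither condition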
NIH3T3 tox – NIH/3T3 (mouse) viability loss | shares compounds with T cruzi growth-1 | NIH/3T3 viability, CellTiter-Glo ATP luminescence, 90 h | cytotoxicity (signal decrease), % at 8.35 µM | hit rate 14% among 5,600;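 active = mean signal decrease across replicates above about 35% based on untreated-well scatter, with enough replicates individually passing, limit read from the data; inconclusive = no rule stated though some were filed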
3T3 cytotox 2 – NIH/3T3 (mouse) viability loss; shares compounds with T cruzi growth-1; inhibition, % at 24.9 µM; AID 651744; hit rate 56% among 5,600; NIH/3T3 viability, CellTiter-Glo ATP luminescence, 90 h;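 active = mean loss of cell viability signal at or above a set limit, and enough replicates individually reaching it; inconclusive = meets only the mean limit or only the replicate share; inactive = meets neither condition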
Of the large screens only hits and unclear results are named; the others gave an inactive call (follow-up assays come after a bar, where shown); ! = not active in a repeat.

CO[C@H]1CN(C)C(=O)c2cc(NC(=O)Nc3ccccc3)ccc2OC[C@H](C)N(C(=O)CN(C)C)C[C@@H]1C	none
COc1ccc(NC(=O)N(C)C[C@H]2Oc3c(NC(=O)Nc4ccc(C(F)(F)F)cc4)cccc3C(=O)N([C@H](C)CO)C[C@H]2C)cc1	none
C[C@@H]1CN([C@H](C)CO)C(=O)Cc2cc(NC(=O)Nc3ccc(C(F)(F)F)cc3)ccc2O[C@@H]1CN(C)S(C)(=O)=O	none
C[C@@H]1CN([C@H](C)CO)C(=O)Cc2cc(NC(=O)C3CC3)ccc2O[C@H]1CN(C)Cc1ccc(C(F)(F)F)cc1	none
CO[C@H](CN(C)C(=O)Nc1ccc(C(F)(F)F)cc1)[C@H](C)CN(Cc1ccccc1Cl)[C@H](C)CO	T cruzi growth-1 105 (no result: C diff HTS) | T cruzi growth-2 110 | T cruzi growth-3 inactive | NIH3T3 tox 46 | 3T3 cytotox 2 105
O=C(C[C@H]1CC[C@H]2[C@@H](COC[C@H](O)CN2S(=O)(=O)c2ccc(F)cc2)O1)N[C@H]1CCN(Cc2ccccc2)C1	T cruzi growth-1 100 | T cruzi growth-2 inactive | T cruzi growth-3 inactive | NIH3T3 tox inactive | 3T3 cytotox 2 inactive
CN1c2ccc(Br)cc2[C@H]2[C@H](CCN2S(=O)(=O)c2cccc(F)c2)[C@@H]1CO	T cruzi growth-1 117 | T cruzi growth-2 103 | T cruzi growth-3 inactive | NIH3T3 tox inactive | 3T3 cytotox 2 inactive
COc1ccc(NC(=O)N(C)C[C@H]2OCCCC[C@@H](C)Oc3ccc(NC(=O)C4CCCCC4)cc3C(=O)N([C@@H](C)CO)C[C@H]2C)cc1	T cruzi growth-1 97 | T cruzi growth-2 98 | T cruzi growth-3 inactive | NIH3T3 tox inactive | 3T3 cytotox 2 inactive
CCc1csc(N2[C@H](C#N)[C@H](c3ccc(C4=CCCC4)cc3)[C@H]2CO)n1	T cruzi growth-1 102.5 | T cruzi growth-2 103.3 | T cruzi growth-3 inactive | NIH3T3 tox inactive | 3T3 cytotox 2 inactive
C[C@@H]1CN([C@@H](C)CO)C(=O)Cc2cc(NC(=O)c3ccncc3)ccc2O[C@H]1CN(C)S(C)(=O)=O	none
Cc1cccc(-c2ccc([C@@H]3[C@H](CO)N4CCCCN(S(=O)(=O)c5cccs5)C[C@@H]34)cc2)c1	T cruzi growth-1 103 | T cruzi growth-2 106 | T cruzi growth-3 inactive | NIH3T3 tox 47 | 3T3 cytotox 2 102
O=S(=O)(c1ccccc1F)N1CC[C@@H]2[C@@H](CO)Nc3ccc(-c4cccc(F)c4)cc3[C@@H]21	none
N#C[C@H]1[C@@H](c2ccccc2)[C@H](CO)N1S(=O)(=O)c1cccc(F)c1	none
C[C@H]1CN([C@@H](C)CO)C(=O)c2cccc(NC(=O)c3nc4ccccc4s3)c2O[C@@H]1CN(C)Cc1ccncc1	none (no result: T cruzi growth-1)
CCC(=O)Nc1ccc2c(c1)OC[C@@H](C)N(C(=O)CN(C)C)C[C@H](C)[C@@H](OC)CN(C)C2=O	none (no result: C diff HTS)
OC[C@@H]1[C@H](c2ccc(-c3ccccc3)cc2)[C@@H]2CN(CCC(F)(F)F)CCCCN12	T cruzi growth-1 104 | T cruzi growth-2 103 | T cruzi growth-3 inactive | NIH3T3 tox 58 | 3T3 cytotox 2 105
O=C(C[C@H]1C[C@@H]2c3cc(NC(=O)C4CCC4)ccc3O[C@@H]2[C@@H](CO)O1)NCCc1ccccc1	none
CCc1nc(N2[C@H](CO)[C@@H](c3ccccc3-c3ccccc3F)[C@@H]2C#N)sc1C	none (no result: T cruzi growth-1)
C[C@@H]1CCCCO[C@@H](CN(C)Cc2ccc(C(=O)Nc3ccccc3N)cc2)[C@@H](C)CN([C@H](C)CO)C(=O)c2cc(NS(C)(=O)=O)ccc2O1	none (no result: T cruzi growth-1)
COc1ccccc1-c1cn(CC[C@H]2CC[C@H](NC(=O)Cc3ccccn3)[C@@H](CO)O2)nn1	none
Cc1ccc(S(=O)(=O)N(C)C[C@@H]2OCCCC[C@@H](C)Oc3ccc(NC(=O)CCCCCC(=O)Nc4ccccc4N)cc3C(=O)N([C@H](C)CO)C[C@@H]2C)cc1	none (no result: Pf Dd2 growth, T cruzi growth-1)
O=C(C[C@@H]1C[C@@H]2c3cc(NC(=O)Nc4ccccc4)ccc3O[C@@H]2[C@H](CO)O1)NCC1CC1	T cruzi growth-1 101.5 | T cruzi growth-2 inactive | T cruzi growth-3 inactive | NIH3T3 tox inactive | 3T3 cytotox 2 inactive
Cc1noc(C)c1NC(=O)Nc1ccc2c(c1)C(=O)N([C@@H](C)CO)C[C@@H](C)[C@@H](CN(C)S(=O)(=O)c1cn(C)cn1)O2	none
N#C[C@@H]1[C@@H](c2ccc(C#Cc3ccccc3F)cc2)[C@H](CO)N1C(=O)C1CCCC1	none (no result: T cruzi growth-1)
Cc1noc(C)c1S(=O)(=O)N(C)C[C@H]1OCCCC[C@H](C)Oc2ccc(NC(=O)C3CCCCC3)cc2C(=O)N([C@@H](C)CO)C[C@H]1C	none
COc1ccc(S(=O)(=O)Nc2ccc3c(c2)C(=O)N([C@@H](C)CO)C[C@@H](C)[C@@H](CN(C)C(=O)Nc2ccc(C(F)(F)F)cc2)OCCCC[C@@H](C)O3)cc1	none
C[C@H]1CN([C@@H](C)CO)C(=O)c2cc(-c3ccc(C(=O)N(C)C)cc3)cnc2O[C@H]1CN(C)C(=O)c1ccncc1	none (no result: T cruzi growth-1)
CS(=O)(=O)N1[C@@H](C#N)[C@@H](c2ccccc2)[C@@H]1CO	none
C[C@H](CO)N1C[C@H](C)[C@H](CN(C)Cc2ccccn2)Oc2ncc(C#CCN(C)C)cc2C1=O	none
C[C@H](CO)N1C[C@H](C)[C@H](CN(C)C(=O)c2ccccn2)Oc2cc(C#Cc3ccc(F)cc3)ccc2S1(=O)=O	T cruzi growth-1 119! | T cruzi growth-2 99 | T cruzi growth-3 inactive | NIH3T3 tox inactive | 3T3 cytotox 2 inactive
CN1c2ccc(-c3ccccc3F)cc2[C@H]2[C@H](CCN2S(=O)(=O)c2ccc(F)cc2)[C@@H]1CO	T cruzi growth-1 113 | T cruzi growth-2 99 | T cruzi growth-3 98 | NIH3T3 tox inactive | 3T3 cytotox 2 80
Cc1cccc(S(=O)(=O)N2CCCCN3[C@@H](CO)[C@H](c4ccc(C#C[C@H](C)O)cc4)[C@@H]3C2)c1	none
CN1C(=O)c2cc(NC(=O)c3cccc(F)c3)ccc2OC[C@H]2O[C@@H](CC(=O)N3CCc4ccccc4C3)CC[C@H]21	T cruzi growth-1 104 | T cruzi growth-2 97 | T cruzi growth-3 inactive | NIH3T3 tox inactive | 3T3 cytotox 2 38
COc1ccc(C#Cc2ccc3c(c2)[C@@H]2[C@@H](CCN2C(=O)C2CCC2)[C@@H](CO)N3)cc1	none (no result: T cruzi growth-1)
Cc1ccc(-c2ccc3c(c2)O[C@H](CN(C)C(=O)Nc2ccc(F)cc2)[C@@H](C)CN([C@H](C)CO)S3(=O)=O)cc1	none

High-throughput results: PubChem BioAssay, Broad Institute
